The full list was thinned out, with hits kept by preference.
Tgondii IFNg: blocks Toxoplasma gondii growth in the presence of IFN-gamma | Toxoplasma gondii growth in IFN-gamma-treated host cells; hits give low values | activity change, negative = inhibition, % (no concentration beside the values) | actives 3.8% (n = 69,000) | AID 1259416; in the data active = activity change below about -70%, passing the limit was not always enough;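 note: host cells are HeLa cells infected with Toxoplasma gondii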
Large screens that a line does not name were inactive; ! = not confirmed by another sample.

CC(C)(C(=O)NCC(F)(F)C(F)(F)F)C(=O)N[C@@H]1C(=O)Nc2ccccc2-c2ccccc21	Tgondii IFNg -89
C=CCOc1ccc(CNc2ccc3[nH]c(=O)[nH]c3c2)cc1OC	none
NC(=O)N1Cc2nccn2CC(COc2cccnc2)C1 (centres undefined)	Tgondii IFNg -100
O=C(/C=C\n1cnc(-c2cc(C(F)(F)F)cc(C(F)(F)F)c2)n1)N1CC(F)(F)C1	Tgondii IFNg -80
Cc1cccc(-n2ncc3c(NCCCn4ccnc4)ncnc32)c1	none
CC(=O)Oc1cccc(C(=O)O)c1OC(C)=O	none
CN(C)CC/C=C1/c2ccccc2COc2ccc(CC(=O)O)cc21	none
O=C(/C=C/c1ccccc1)NC(=O)c1ccccc1O	none
Cn1c(-c2ccccc2)cnc1NC(=O)c1nonc1N	Tgondii IFNg -104
COc1ccc(-c2ccc3ncc4c(c3c2)n(-c2ccc(N3CCNCC3)c(C(F)(F)F)c2)c(=O)n4C)cn1	Tgondii IFNg -90
O=C(c1ccc(OCCN2CCCCC2)cc1)c1c(-c2ccc(O)cc2)sc2cc(O)ccc12	none
CC(=O)Nc1ccc(Cl)c(C(=O)NCCCc2csc(N)n2)c1	none
Cc1c(C)n(Cc2ccco2)c2ncnc(Nc3ccccc3O)c12	none
O=C(c1ccccc1)N1CCC2(CC1)NC(=O)N(C1CCN(Cc3ccncc3)CC1)C2=O	none
FC(F)(F)c1ccc(-c2cc(NC3CCNCC3)nc3[nH]ccc23)nc1	none
Cc1ccc(-c2nc(Cn3c(=O)c4cccnc4n(-c4ccccc4)c3=O)c(C)o2)cc1	none
CCNC(=O)[C@@H]1CCCN1C(=O)[C@H](CCCN=C(N)N)NC(=O)[C@H](CC(C)C)NC(=O)[C@@H](COC(C)(C)C)NC(=O)[C@H](Cc1ccc(O)cc1)NC(=O)[C@H](CO)NC(=O)[C@H](Cc1c[nH]c2ccccc12)NC(=O)[C@H](Cc1cnc[nH]1)NC(=O)C1CCC(=O)N1 (some centres undefined)	none
Cc1nn(Cc2nc(-c3ccc(NC(=O)c4ccc(F)cc4F)cc3)oc2C)c(C)c1C	Tgondii IFNg -101
CCOC[C@@H]1CCC[C@]12CN(C(=O)c1sccc1C)CCO2	none
Cc1oc(C2CCN(C(=O)Nc3cc(F)cc(F)c3)CC2)nc1C(=O)N1CCCC1	none
Cn1ccc2c(-c3ccccc3C(N)=O)ccnc21	none
CCOc1cc(CCC(=O)N2CCC(c3nc4ccccc4cc3C(N)=O)CC2)on1	none
CCCCc1nc(Cl)c(CN2CCn3cncc3C2)[nH]1	none
Cc1ccc(NC(=O)C(CC(C)C)NC(=O)OCc2ccccc2)cc1C (centres undefined)	none
COc1ccc(-c2cc(C(=O)Nc3ncc(-c4ccc(F)cc4)n3C)on2)cc1	none
COc1ccccc1NC(=O)N1C[C@@H]2N[C@H](C1)C2c1ccc(-c2cccc(C#N)c2)cc1 (some centres undefined)	none
Cc1noc(C)c1NC(=O)Nc1ccc2c(c1)C(=O)N([C@@H](C)CO)C[C@H](C)[C@H](CN(C)S(=O)(=O)c1cccs1)OCCCC[C@@H](C)O2	none
CCOCc1ncn2c1CN(C(=O)c1ccoc1C)CC2	none
CCN1c2cc(C)ccc2-n2cccc2C12CCN(C(=O)Nc1ccccc1OC)CC2	Tgondii IFNg -88
CCN(CC)CCn1c(=O)c(Cc2ccc(OC)cc2)nc2ccccc21	none
Cc1nn(C)c(C)c1CCC(=O)N(C)C(C)c1nccs1 (centres undefined)	none
COc1ccc(S(=O)(=O)Nc2cncc(C(=O)N3CCN(Cc4ccc5c(c4)OCO5)CC3)c2)cc1	none
CCOC(=O)C1CCN(C(=O)c2ccc(-c3csc(C4CC4)n3)cc2)CC1	none
Cc1cc(CSc2nc3ccccc3o2)c(C)cc1CSc1nc2ccccc2o1	none
CC1c2ncc(COc3cccnc3)n2CCN1S(=O)(=O)N(C)C (centres undefined)	none
COc1ccc(C)cc1NC(=O)CNC(=O)c1coc2c1C(=O)CCC2	none
Cc1nc(CCc2nc3ccccc3[nH]2)cc(NCC2(c3ccccc3)CCOCC2)n1	none
COc1ccc(-c2nc(Cn3ccn4nc(-c5ccccc5)cc4c3=O)c(C)o2)cc1	none
CC(OC(=O)c1cccc(N2C(=O)C3C4CCC(C4)C3C2=O)c1)C(=O)c1ccccc1 (centres undefined)	none
COc1ccc2c3c(n(C)c2c1)[C@@H](CO)N(C(=O)CC1CC1)CC31CN(C(=O)NC(C)C)C1	none
Fc1cccc(CNc2nc(-c3nnc(-c4ccc(Cl)cc4)o3)nc3ccccc23)c1	none
O=C(CCC1CCCC1)N1CCc2c([nH]c3ccccc23)C1c1ccc(F)cc1 (centres undefined)	none
O=C(Nc1ccc(-c2nc(-c3ccccc3)co2)cc1)Nc1ccccc1Cl	none
CCN1c2cc(C)ccc2-n2cccc2C12CCN(C(=O)Nc1ccc(F)c(Cl)c1)CC2	none
Cc1ccc(C2(O)CCN(C(=O)OCC(C)C)CC2)nc1	none

High-throughput results as filed in PubChem BioAssay.
